# RGS4 inh – Inhibitors of Regulator of G Protein Signaling (RGS) 4: qHTS; Regulator of G-protein signaling 4 (Homo sapiens), P49798; Transcreener GDP fluorescence polarization, RGS4-accelerated GTP hydrolysis; Potency, µM (doses to about 114 µM), for inactives: at the highest dose activity change, negative = inhibition, actives largely listed as inhibitors; 390,000 tested, 0.039% active; AID 504845, 2011; further: potency means the concentration at half of the fitted maximal effect; on the % scale 0 is the no-effect control and ±100 the full control effect; nearly all actives have a fitted effect of over 75% in size
#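 MLSMR compounds (23 nl, pin-transferred) preincubated 10 min at room temperature with a 500nM (2x) first reagent, then RGS4 at 900nM (2x) plus Transcreener GDP mix added; fluorescence polarization (620/688 nm) read before and after 90 min at 30 °C.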
# ASM inhibitor – Inhibitors of Secretory Acid Sphingomyelinase (S-ASM): qHTS | Sphingomyelin phosphodiesterase (Homo sapiens), P17405 | placental ASM, HMU-PC fluorogenic substrate, 60 min | Potency, µM (highest dose often 57.5 µM), for inactives: top-dose activity change, negative = inhibition, usual class: inhibitors | 340,000 tested, 0.006% active | AID 504937, 2011; further: potency means the concentration at half of the fitted maximal effect
#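 Human placenta-derived ASM enzyme was preincubated with compound for 10 minutes at room temperature, then given fluorogenic substrate HMU-PC0 (9 uM final) for 60 minutes at 37 °C; a pH 10 stop preceded fluorescence reading at Ex 386/Em 447 nm.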
# IDH1 R132H inh – qHTS for Inhibitors of mutant isocitrate dehydrogenase 1 (IDH1): qHTS. IDH1-R132H enzyme, NADPH consumption, diaphorase/resazurin fluorescence. Potency, µM (top dose mostly 76.6 µM), without a hit: at the highest dose activity change, negative = inhibition, most hits filed as inhibitors. 390,000 tested, 0.093% active. AID 602179, 2012; further: potency means the concentration at half of the fitted maximal effect; on the % scale 0 is the no-effect control and ±100 the full control effect; nearly all actives have a fitted effect of over 65% in size
# Target sequence (O75874 whole entry R132H, stated change not applied): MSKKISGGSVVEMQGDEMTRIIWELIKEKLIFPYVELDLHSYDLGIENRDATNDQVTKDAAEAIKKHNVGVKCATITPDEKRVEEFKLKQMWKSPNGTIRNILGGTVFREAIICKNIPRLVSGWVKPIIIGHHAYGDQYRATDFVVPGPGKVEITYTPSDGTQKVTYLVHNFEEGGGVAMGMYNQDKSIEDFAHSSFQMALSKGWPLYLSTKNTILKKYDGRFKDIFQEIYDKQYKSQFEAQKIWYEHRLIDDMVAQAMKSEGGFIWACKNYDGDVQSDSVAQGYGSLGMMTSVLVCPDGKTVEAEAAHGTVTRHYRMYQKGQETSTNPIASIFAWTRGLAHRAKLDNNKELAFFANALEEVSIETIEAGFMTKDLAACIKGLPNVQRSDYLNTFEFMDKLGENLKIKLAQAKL
#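 IDH1-R132H (0.5 ug/mL dispensed) in pH 7.5 Tris buffer was preincubated 30 min with compound, then given a substrate mix of 0.016 mM NADPH and 2 mM alpha-KG for 80 min at room temperature; remaining NADPH was read by diaphorase/resazurin fluorescence.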
# Mito fusion act – qHTS Assay for Small Molecule Inhibitors of Mitochondrial Division or Activators of Mitochondrial Fusion. Potency, µM (highest dose often 46.1 µM), for the others: top-dose growth rescue (activation), most hits filed as activators. 320,000 tested, 0.23% active. AID 485298, 2010. S. cerevisiae fusion-defective mutant growth rescue, CellTiterGlo 48 h; further: potency means the concentration at half of the fitted maximal effect; % of control where 0% means no effect; nearly all actives have a fitted effect of over 45% in size
#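 Growth-rescue viability read-out: after 48 h at the non-permissive 37C in glycerol/ethanol YPEG, yeast mitochondrial fusion mutants are measured by CellTiterGlo luminescence; compounds (23 nl pinned per well) restoring growth score as division inhibitors or fusion activators.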
# ClpP mod – qHTS Assay for Activators of ClpP; ATP-dependent Clp protease proteolytic subunit (Bacillus subtilis (strain 168)), P80244; Potency, µM (series often up to 57.5 µM), for the others: at the highest dose activity change, negative = active; AID 651965, 2013; 340,000 tested, 1.9% active; purified B. subtilis ClpP, FRET peptide cleavage, 20 min; active means well fitted falling curve with a large enough effect; inconclusive means small, poorly fitted or top-dose-only effect; inactive means no such curve, though single readings can be large or run the other way; further: potency means the concentration at half of the fitted maximal effect; the source files actives as falling curves though it sought activators and does not explain the sign; nearly all actives have a fitted effect of over 65% in size
# Target sequence (P80244 whole entry, looked up): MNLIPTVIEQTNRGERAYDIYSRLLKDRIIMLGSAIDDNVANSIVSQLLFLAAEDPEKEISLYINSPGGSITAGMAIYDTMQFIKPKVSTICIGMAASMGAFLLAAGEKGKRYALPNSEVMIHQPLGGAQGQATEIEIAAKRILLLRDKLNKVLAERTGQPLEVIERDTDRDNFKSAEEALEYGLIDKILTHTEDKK
#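 Buffer: 100 mM Tris/HCl pH8, 100 mM KCl, 0.05% low protease BSA, 2.5% glycerol, 0.01% Tween-20. ClpP 10 microg/mL final; 20 min RT; delta FRET normalized to ADEP and DMSO controls.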
# LDHA inh – qHTS assay for inhibitors of human lactate dehydrogenase. activity change, % (values are at about 110 or 230 µM). 480,000 tested, 0.15% active. purified LDHA, NADH/diaphorase-resazurin fluorescence; active compounds read low; in the data active means activity change below about -30%; inconclusive means mostly about -25% to -30%;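 further: plate controls were DMSO wells for no effect and wells without enzyme for full effect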
#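 Human LDH5 at 2 nM final in Tris HCl pH 7.4 with 0.06 mM NADH and 0.2 mM pyruvate, reacted 5 minutes at room temperature. Remaining NADH coupled via diaphorase/resazurin; resorufin fluorescence read at 0 and 20 minutes, normalized to enzyme-free and DMSO wells.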
# * = called active by the depositor; i = inactive; u = inconclusive; x = not tested or not shown; ! = repeats disagree; [ ] = another dose, or the depositor's remark. The sample as a whole holds a higher share of hits than the screen did. Unless noted, the call rests on the fitted dose curve; in most records, active means well fitted curve in the direction sought with a large enough effect; inconclusive means small, poorly fitted or top-dose-only effect, or another doubt; inactive means no such curve, though single readings can be large; an effect the other way counts as inactive or inconclusive.
SMILES,RGS4 inh,ASM inhibitor,IDH1 R132H inh,Mito fusion act,ClpP mod,LDHA inh
COc1ccc(OC)c(C2C(C(=O)Nc3ccccc3OC)=C(C)Nc3c(C(=O)Nc4ccc(F)cc4)cnn32)c1 (stereo not given),-1%,x,17%,x,u,7
Cc1ccc(-c2cnc(CCC(=O)N(CCC#N)CCC#N)o2)cc1,x,x,x,x,x,-9
Cc1ccc(CNc2ncnc3c2c(-c2ccccc2)cn3-c2ccccc2)cc1,-22%,x,5%,x,28µM*,3
COc1ccc(Br)cc1CN1CCCC(C(=O)N2CCCCCC2)C1 (stereo not given),u,3%,7%,-1%,-2%,-33*
COc1ccc(C(=O)c2c(-c3ccc(OC)cc3)oc3ccc(-c4ccc(OC)nc4)cc23)cc1,-11%,103%,-2%,x,16µM*,-4
CCN(C(=O)CN1CCN(C)CC1)c1cccc2ccccc12,-3%,2%,1%,-1%,4%,-36*
Brc1ccc(-c2csc3ncnc(-n4nnc5ccccc54)c23)cc1,-6%,-5%,7%,13µM*,-28%,-2
CCOc1ccc(C=Nc2ccc(N(C)C)cc2)cc1,x,x,x,x,x,26
COc1ccc2oc(C(=O)OCC(=O)Nc3ccccc3)c(C)c2c1,-26%,-4%,2%,-4%,28µM*,-8
CCN1CCN(c2ccc(NC(=O)c3cnc4ccccc4n3)cc2C)CC1,x,x,x,x,x,5
Cc1c(Br)cc(C(=O)NCCCN2CCOCC2)c(C)c1C,3%,5%,3%,-3%,16µM*,-3
CCOC(=O)c1cc2c(=O)n3ccccc3nc2n(Cc2ccco2)c1=NC(=O)c1ccc(C)c(C)c1,-36%,x,7%,x,4%,9
COc1ccc(NC(=S)N/N=C2\CC(C)(C)Oc3ccc(O)cc32)cc1,-30%[11.4 µM],8%,14%,-1%,-29%,-2
CCOC(=O)C1(Cc2cccc(Cl)c2)CCCN(C(=O)c2cnn(CC)c2)C1 (stereo not given),20%,2%,5%,-1%,32µM*,-6
CC1C(=O)N2CCCc3cc(S(=O)(=O)Nc4ccccc4C(N)=O)cc1c32 (stereo not given),14%,8%,-6%,13%,32µM*,-2
O=C(O)c1ccccc1-c1ccccc1C(=O)Nc1cccc(Br)c1,15%,11%,-11%,1%,x,-4
Cc1ccccc1CNC(=O)c1cnc2ccccc2n1,x,x,x,x,x,-12
COc1ccc(C(c2nnnn2C(C)(C)C)N2CCN(c3nc4ccccc4s3)CC2)cc1 (stereo not given),19%,-3%,-3%,10%,25µM*,-2
CCS(=O)(=O)N1CCC(C(=O)Oc2ccccc2Br)CC1,2%,7%,2%,-1%,28µM*,-1
CCOc1ccc(-n2cnnn2)cc1S(=O)(=O)Nc1c(C)cccc1C,21%,-2%,6%,1%,-7%,-6
CCCCn1c(-c2ccc(OC)cc2)nc2c(=O)n(C)c(=O)[nH]c21,u,6%,17%,7%,4%,-2
COCCCn1c(C)cc(C(=O)COC(=O)C23CC4CC(CC(O)(C4)C2)C3)c1C,-21%,2%,2%,6%,28µM*,2
CCOC(=O)N1CCN(C(=O)c2c[nH]c3ccc(S(=O)(=O)N(C)c4ccc(F)cc4)cc3c2=O)CC1,23%,18%,-6%,-3%,4%,-10
C=CCn1c(SCC(=O)N2CCc3ccccc3C2)nc2sc(CC)cc2c1=O,31%,1%,u,u,20µM*,-2
COC(=O)c1cc2c(ccn2-c2ccc(F)cc2)n1Cc1ccc(OC)cc1,-7%,-3%,2%,10%,22µM*,-1
SMILES,RGS4 inh,ASM inhibitor,IDH1 R132H inh,Mito fusion act,ClpP mod,LDHA inh
COc1ccc(NC(=O)CCS(=O)(=O)c2nc(-c3cccs3)cc(C(F)(F)F)n2)cc1,-27%,x,-6%,x,-8%,-1
Cc1c(-c2ccc(Br)cc2)nc2ccccn12,28%,0%,12%,22%,25µM*,-6
CCCCc1nc(NCCNC(=O)c2ccccc2)c(C#N)c2c1CSC(C)(C)C2,14%,284%,-1%,-13%,28µM*,4
CN1CCc2cc3c(c4c2C1CC41CCC(=NO)CC1)OCO3 (stereo not given),-5%,43%,5%,-2%,32µM*,11
CCc1ccc(C(C(=O)NC(C)(C)CC)N(Cc2ccco2)C(=O)Cn2nnc3ccccc32)cc1 (stereo not given),12%,-5%,-25%,3%,-6%,-9
CN1CCN(c2ccc(S(=O)(=O)N3CCCCC3)cc2NC(=O)c2ccc3ccccc3c2)CC1,-3%,0%,2%,-9%,20µM*,-6
O=C(Nc1ccc(-c2cn3c(n2)SCC3)cc1)c1ccc2ccccc2n1,-42%,-10%,9%,3%,22µM*,-5
O=S(=O)(Cc1ccccc1)c1ccccc1-c1nnc(-c2ccccc2)o1,-30%,1%,3%,-8%,44%,-7
CCOc1ccccc1C(=O)Nc1cccc2ccc(C)nc12,8%,x,x,x,32µM*,-3
Cc1cccn2c(=O)nc(SCC(=O)N3CC(C)OC(C)C3)nc12 (stereo not given),6%,-2%,4%,-1%,32µM*,-3
CCOC(=O)c1ncoc1-c1ccccc1C(=O)N1CCN(c2ccccc2F)CC1,x,x,x,x,x,0
Cc1ccc(S(=O)(=O)Cc2ccc(Cl)cc2)cc1,x,x,x,x,x,-8
Nc1c(C(=O)NCCN2CCOCC2)c2nc3ccccc3nc2n1-c1ccc2c(c1)OCO2,-12%,i,1%,1%,-14%,7
O=C(NCc1ccco1)c1ccc2c(c1)N(Cc1ccccc1)C(=O)c1ccccc1S2=O (stereo not given),x,x,x,x,x,-2
CC(C)CN1CCN(Cc2cccn2-c2ccccn2)CC1CCO (stereo not given),25%,6%,0%,-11%,-4%,-16
Brc1ccc(-c2noc(-c3cccs3)n2)o1,x,x,x,x,x,-2
O=C(Cn1nc(C(=O)O)c2ccccc2c1=O)Nc1ccccc1,x,x,x,x,x,-15
COc1ccccc1-c1nnc(-c2ccc(N3CCOCC3)cc2)o1,-38%,i,5%,11%,18µM*,-2
CCOC(=O)c1ccccc1NC(=O)N[C@@H](C)C(=O)OC,5%,2%,8%,0%,20µM*,-5
CCC(=O)Oc1ccc(C(=O)Nc2ccc3c(c2)C(=O)N(C2CCCCC2)C3=O)cc1,26%,6%,-1%,12%,25µM*,-4
N#Cc1nc(-c2cccs2)oc1N1CCN(Cc2ccccc2)CC1,-5%,45%,0%,u,25µM*,3
